In PMC7862700, “An all-to-all approach to the identification of sequence-specific readers for epigenetic DNA modifications on cytosine” one finds binding signal data, which are given here for one sequence.

What all share (test): DAPPL (digital affinity profiling via proximity ligation, sequencing); 10 mM Tris-HCl pH 7.5, 50 mM NaCl, 1 mM DTT, 4% glycerol, room temperature, 30 min; GST-TFs on glutathione beads, 16-mer random dsDNA library, 0.1% formaldehyde crosslink after washing; high values mean tight binding
One test deals with T1, ELK1 (Homo sapiens, UniProt P19419 1-428).
T1 sequence: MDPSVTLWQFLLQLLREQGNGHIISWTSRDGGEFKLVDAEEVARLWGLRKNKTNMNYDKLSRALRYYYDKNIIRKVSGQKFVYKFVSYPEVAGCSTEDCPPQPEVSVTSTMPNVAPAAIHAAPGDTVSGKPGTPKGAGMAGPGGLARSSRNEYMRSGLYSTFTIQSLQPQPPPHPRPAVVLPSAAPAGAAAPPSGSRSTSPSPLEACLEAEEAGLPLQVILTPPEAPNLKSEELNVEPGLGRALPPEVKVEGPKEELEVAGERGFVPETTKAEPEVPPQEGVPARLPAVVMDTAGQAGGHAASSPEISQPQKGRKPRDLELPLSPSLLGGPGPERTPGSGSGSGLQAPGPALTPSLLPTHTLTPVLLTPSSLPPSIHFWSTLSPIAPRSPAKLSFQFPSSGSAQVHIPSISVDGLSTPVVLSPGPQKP
Conditions: protein: recombinant; tags: N-terminal GST; dsDNA, one strand shown. The procedure, abridged:
(§1)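 Human transcription factors were made in yeast as GST fusions, captured on glutathione beads and barcoded with DNA. With a tag-only sample included, the pool was incubated with 200 nmole of a random double-stranded 16-mer DNA library in Tris/NaCl/DTT/glycerol buffer at room temperature for 30 min, then crosslinked with 0.1% formaldehyde after washing, ligated by proximity, amplified and sequenced. For binding signal, each hexamer's read frequency for a factor is divided by its frequency for the tag-only sample.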

A further test addresses T2, GABPA (Homo sapiens, UniProt Q06546 1-454).
T2 sequence: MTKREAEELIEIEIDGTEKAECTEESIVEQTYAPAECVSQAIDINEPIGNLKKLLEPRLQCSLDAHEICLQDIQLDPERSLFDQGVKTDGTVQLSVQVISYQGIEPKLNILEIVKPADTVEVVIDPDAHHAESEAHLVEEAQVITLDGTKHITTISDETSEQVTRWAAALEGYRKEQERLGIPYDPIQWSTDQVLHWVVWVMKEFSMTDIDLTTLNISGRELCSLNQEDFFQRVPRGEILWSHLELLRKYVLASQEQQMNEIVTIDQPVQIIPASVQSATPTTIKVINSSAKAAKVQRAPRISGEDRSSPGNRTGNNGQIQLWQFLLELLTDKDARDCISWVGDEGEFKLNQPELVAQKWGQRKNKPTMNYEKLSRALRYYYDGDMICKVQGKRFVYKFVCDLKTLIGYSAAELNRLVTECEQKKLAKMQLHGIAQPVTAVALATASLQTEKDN
To be noted: protein: recombinant; tags: N-terminal GST; dsDNA, one strand shown. Put shortly: as §1

Another test addresses T3, ERG (Homo sapiens, UniProt P11308 1-479).
T3 sequence: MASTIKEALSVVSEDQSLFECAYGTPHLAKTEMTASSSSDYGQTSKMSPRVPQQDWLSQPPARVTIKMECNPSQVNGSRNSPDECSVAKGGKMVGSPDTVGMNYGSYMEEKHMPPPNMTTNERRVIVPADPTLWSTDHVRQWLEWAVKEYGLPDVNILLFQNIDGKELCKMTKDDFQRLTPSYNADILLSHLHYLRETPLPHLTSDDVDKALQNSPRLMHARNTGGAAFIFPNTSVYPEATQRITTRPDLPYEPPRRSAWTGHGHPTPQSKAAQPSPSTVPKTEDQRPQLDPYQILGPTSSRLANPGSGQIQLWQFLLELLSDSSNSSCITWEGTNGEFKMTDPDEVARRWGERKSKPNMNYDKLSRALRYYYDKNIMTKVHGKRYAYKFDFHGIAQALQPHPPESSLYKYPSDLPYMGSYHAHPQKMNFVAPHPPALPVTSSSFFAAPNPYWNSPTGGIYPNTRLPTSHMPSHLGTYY
Conditions: protein: recombinant; tags: N-terminal GST; dsDNA, one strand shown. The procedure, abridged: as §1

For another test, the target named is ELF1 (Homo sapiens, UniProt P32519 1-619). Conditions: protein: recombinant; tags: N-terminal GST; dsDNA, one strand shown. Put shortly: as §1
For a further test, the target named is T4, EHF (Homo sapiens, UniProt Q9NZC4 1-300).
T4 sequence: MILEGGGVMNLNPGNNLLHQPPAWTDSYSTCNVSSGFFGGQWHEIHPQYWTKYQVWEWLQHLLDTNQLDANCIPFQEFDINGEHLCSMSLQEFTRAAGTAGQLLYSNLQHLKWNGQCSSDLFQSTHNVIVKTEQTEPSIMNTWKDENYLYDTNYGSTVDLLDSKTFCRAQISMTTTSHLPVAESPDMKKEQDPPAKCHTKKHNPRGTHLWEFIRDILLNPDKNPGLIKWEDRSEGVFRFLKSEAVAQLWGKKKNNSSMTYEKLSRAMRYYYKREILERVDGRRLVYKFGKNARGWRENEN
To be noted: protein: recombinant; tags: N-terminal GST; dsDNA, one strand shown. The procedure, abridged: as §1

Another test addresses SPIB (Homo sapiens, UniProt Q01892 1-262). Conditions: protein: recombinant; tags: N-terminal GST; dsDNA, one strand shown. Put shortly: as §1
The target of a further test is HSF1 (Homo sapiens, UniProt Q00613 1-529). Conditions: protein: recombinant; tags: N-terminal GST; chain copies: 3; dsDNA, one strand shown. Put shortly: as §1
A further test has as its target ELF4 (Homo sapiens, UniProt Q99607 1-663). Conditions: protein: recombinant; tags: N-terminal GST; dsDNA, one strand shown. Put shortly: as §1
For another test, the target named is T5, ELK4 (Homo sapiens, UniProt P28324-2 1-405).
T5 sequence: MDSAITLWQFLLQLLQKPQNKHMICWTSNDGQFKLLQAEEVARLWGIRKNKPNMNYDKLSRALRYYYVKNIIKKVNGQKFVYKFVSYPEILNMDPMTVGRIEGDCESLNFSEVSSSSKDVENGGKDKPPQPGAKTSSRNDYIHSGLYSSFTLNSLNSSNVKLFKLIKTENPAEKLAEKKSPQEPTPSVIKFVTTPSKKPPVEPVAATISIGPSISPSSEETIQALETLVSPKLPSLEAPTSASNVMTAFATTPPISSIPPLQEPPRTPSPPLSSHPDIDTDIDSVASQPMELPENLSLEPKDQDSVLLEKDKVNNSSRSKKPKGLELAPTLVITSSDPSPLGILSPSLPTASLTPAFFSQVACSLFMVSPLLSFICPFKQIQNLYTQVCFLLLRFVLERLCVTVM
To be noted: protein: recombinant; tags: N-terminal GST; dsDNA, one strand shown. Put shortly: as §1

In the next test the target is T6, ELF3 (Homo sapiens, UniProt P78545 1-371).
T6 sequence: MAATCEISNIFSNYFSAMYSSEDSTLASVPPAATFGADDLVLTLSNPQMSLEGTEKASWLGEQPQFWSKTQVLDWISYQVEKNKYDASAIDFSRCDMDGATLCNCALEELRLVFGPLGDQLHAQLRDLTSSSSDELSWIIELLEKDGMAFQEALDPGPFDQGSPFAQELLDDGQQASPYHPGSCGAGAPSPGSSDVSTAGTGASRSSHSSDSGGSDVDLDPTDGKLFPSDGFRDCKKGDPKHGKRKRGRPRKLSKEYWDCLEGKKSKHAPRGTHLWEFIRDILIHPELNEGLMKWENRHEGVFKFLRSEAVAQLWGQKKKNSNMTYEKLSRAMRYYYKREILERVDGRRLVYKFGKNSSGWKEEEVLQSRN
To be noted: protein: recombinant; tags: N-terminal GST; dsDNA, one strand shown. Put shortly: as §1

A further test concerns the target CRX (Homo sapiens, UniProt O43186 1-299). To be noted: protein: recombinant; tags: N-terminal GST; dsDNA, one strand shown. The procedure, abridged: as §1
In the next test the target is ETV1 (Homo sapiens, UniProt P50549 1-477). Conditions: protein: recombinant; tags: N-terminal GST; dsDNA, one strand shown. Put shortly:
as §1

The next test addresses T7, ERF (Homo sapiens, UniProt P50548 1-548).
T7 sequence: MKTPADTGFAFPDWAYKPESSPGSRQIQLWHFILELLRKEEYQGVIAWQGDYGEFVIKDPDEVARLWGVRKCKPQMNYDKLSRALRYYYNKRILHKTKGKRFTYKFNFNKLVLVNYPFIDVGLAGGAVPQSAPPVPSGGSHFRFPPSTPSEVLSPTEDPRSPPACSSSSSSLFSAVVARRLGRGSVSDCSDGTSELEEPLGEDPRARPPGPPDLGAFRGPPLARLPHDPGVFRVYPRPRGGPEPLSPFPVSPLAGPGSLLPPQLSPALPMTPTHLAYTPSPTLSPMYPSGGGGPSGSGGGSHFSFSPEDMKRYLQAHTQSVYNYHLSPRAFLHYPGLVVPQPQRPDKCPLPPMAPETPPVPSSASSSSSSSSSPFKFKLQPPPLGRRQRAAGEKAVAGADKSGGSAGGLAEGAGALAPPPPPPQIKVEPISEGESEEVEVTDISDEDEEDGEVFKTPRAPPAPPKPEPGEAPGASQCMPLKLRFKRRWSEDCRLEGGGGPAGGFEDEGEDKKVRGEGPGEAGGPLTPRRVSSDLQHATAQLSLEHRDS
To be noted: protein: recombinant; tags: N-terminal GST; dsDNA, one strand shown. The procedure, abridged:
as §1

For the next test, the target named is T8, ETV3L (Homo sapiens, UniProt Q6ZN32 1-361).
T8 sequence: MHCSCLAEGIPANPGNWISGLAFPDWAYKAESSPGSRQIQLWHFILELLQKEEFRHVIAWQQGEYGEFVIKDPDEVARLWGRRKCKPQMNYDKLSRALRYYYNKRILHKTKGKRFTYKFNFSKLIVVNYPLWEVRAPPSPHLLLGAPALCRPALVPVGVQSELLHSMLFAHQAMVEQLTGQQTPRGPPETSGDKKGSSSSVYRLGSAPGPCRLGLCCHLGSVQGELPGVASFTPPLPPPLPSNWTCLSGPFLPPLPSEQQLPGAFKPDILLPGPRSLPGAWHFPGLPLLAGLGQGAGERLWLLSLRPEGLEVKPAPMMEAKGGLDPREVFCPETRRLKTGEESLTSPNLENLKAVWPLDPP
Conditions: protein: recombinant; tags: N-terminal GST; dsDNA, one strand shown. Put shortly: as §1

In the next test the target is T9, SPDEF (Homo sapiens, UniProt O95238 1-335).
T9 sequence: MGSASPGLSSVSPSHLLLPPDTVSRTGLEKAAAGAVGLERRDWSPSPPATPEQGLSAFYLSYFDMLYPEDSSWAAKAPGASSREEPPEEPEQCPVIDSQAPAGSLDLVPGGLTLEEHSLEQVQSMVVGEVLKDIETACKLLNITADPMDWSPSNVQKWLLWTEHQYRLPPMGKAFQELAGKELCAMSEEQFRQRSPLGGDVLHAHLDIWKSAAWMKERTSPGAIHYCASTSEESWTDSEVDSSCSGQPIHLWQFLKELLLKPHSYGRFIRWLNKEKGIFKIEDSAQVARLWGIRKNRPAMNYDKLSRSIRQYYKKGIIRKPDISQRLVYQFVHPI
Conditions: protein: recombinant; tags: N-terminal GST; dsDNA, one strand shown. The procedure, abridged:
as §1

Another test deals with T10, ETV7 (Homo sapiens, UniProt Q9Y603 1-341).
T10 sequence: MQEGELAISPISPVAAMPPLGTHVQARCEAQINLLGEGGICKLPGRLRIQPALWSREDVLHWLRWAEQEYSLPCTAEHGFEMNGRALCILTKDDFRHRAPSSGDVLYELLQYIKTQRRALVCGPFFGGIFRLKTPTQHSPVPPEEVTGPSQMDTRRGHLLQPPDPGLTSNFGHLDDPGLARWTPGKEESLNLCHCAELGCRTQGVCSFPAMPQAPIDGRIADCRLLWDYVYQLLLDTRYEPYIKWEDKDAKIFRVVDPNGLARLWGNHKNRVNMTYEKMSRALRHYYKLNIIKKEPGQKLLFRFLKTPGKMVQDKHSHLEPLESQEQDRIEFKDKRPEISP
Conditions: protein: recombinant; tags: N-terminal GST; dsDNA, one strand shown. The procedure, abridged:
as §1

In a further test the target is T11, ELF5 (Homo sapiens, UniProt Q9UKW6-2 1-255).
T11 sequence: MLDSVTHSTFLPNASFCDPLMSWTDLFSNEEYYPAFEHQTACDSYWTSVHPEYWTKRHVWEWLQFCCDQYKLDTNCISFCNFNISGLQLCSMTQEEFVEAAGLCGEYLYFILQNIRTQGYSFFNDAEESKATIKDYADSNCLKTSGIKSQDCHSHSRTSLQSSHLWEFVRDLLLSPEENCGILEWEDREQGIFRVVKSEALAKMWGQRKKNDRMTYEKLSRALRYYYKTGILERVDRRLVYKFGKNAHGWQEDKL
Conditions: protein: recombinant; tags: N-terminal GST; dsDNA, one strand shown. The procedure, abridged: as §1

The target in another test is T12, ETV3 (Homo sapiens, UniProt P41162-2 1-143).
T12 sequence: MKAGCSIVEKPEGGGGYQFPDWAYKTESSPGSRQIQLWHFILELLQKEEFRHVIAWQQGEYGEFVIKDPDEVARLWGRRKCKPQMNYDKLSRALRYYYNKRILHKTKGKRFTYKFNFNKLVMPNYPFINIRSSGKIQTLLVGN
To be noted: protein: recombinant; tags: N-terminal GST; dsDNA, one strand shown. Put shortly: as §1

Sequence of ETV1 (P50549 whole entry): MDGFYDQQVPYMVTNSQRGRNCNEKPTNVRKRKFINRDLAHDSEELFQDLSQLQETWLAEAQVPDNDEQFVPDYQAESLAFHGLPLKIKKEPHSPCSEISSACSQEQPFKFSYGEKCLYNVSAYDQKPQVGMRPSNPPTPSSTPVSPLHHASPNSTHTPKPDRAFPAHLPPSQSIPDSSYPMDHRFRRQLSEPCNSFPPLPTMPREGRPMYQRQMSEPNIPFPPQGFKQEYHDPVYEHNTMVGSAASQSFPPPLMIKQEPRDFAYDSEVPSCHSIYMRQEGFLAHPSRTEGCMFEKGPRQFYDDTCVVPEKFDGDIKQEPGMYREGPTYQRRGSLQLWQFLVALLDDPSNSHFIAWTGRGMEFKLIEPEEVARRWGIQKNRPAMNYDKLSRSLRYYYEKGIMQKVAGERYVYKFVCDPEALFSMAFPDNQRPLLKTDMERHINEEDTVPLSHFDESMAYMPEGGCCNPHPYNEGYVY
Sequence of SPIB (Q01892 whole entry): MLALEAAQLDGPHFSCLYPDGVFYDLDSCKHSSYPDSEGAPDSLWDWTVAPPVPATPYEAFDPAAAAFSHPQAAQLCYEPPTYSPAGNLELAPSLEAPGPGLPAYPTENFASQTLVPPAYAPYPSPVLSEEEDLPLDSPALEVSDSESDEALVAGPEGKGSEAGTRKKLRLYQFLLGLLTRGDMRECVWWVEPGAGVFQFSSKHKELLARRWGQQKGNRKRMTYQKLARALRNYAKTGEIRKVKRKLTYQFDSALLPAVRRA
Sequence of CRX (O43186 whole entry): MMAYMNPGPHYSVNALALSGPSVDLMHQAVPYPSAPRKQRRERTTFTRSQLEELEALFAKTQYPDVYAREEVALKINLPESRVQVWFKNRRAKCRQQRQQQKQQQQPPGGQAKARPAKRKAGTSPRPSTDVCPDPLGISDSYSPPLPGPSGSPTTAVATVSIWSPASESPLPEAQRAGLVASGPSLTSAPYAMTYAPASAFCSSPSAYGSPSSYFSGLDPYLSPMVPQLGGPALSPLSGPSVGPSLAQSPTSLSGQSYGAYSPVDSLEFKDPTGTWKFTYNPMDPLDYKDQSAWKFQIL
Sequence of ELF4 (Q99607 whole entry): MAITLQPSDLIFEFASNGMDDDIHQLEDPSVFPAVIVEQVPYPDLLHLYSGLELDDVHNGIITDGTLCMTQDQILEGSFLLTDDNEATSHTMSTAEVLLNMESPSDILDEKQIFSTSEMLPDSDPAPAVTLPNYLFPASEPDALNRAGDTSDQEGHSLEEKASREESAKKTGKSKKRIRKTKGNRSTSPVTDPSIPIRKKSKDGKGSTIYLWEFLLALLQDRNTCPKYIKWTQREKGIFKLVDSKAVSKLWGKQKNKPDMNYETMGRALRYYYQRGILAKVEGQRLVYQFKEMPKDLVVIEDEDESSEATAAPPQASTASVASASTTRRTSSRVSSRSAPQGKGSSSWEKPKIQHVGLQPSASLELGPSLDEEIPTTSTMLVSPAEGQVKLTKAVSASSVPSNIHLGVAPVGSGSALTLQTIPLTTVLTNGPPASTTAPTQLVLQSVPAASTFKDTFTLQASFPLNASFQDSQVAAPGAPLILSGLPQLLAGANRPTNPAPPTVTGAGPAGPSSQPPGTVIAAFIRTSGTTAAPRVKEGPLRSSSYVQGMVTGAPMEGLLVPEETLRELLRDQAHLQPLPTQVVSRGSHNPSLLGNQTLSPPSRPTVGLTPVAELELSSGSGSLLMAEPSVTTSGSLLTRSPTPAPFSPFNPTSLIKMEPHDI
Sequence of HSF1 (Q00613 whole entry): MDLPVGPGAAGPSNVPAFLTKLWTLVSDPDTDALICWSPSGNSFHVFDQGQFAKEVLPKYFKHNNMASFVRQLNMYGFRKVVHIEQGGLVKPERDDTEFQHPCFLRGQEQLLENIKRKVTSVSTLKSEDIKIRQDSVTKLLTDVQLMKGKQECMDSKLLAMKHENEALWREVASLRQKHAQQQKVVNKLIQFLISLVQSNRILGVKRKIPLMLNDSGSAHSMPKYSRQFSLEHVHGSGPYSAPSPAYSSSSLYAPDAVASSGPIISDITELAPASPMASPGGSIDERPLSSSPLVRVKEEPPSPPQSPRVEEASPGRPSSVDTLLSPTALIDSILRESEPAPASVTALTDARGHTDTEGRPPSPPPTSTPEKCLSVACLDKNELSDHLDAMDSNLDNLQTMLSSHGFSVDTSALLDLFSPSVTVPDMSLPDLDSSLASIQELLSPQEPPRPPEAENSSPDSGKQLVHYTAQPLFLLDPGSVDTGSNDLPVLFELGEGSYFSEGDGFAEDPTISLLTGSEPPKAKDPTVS
Sequence of ELF1 (P32519 whole entry): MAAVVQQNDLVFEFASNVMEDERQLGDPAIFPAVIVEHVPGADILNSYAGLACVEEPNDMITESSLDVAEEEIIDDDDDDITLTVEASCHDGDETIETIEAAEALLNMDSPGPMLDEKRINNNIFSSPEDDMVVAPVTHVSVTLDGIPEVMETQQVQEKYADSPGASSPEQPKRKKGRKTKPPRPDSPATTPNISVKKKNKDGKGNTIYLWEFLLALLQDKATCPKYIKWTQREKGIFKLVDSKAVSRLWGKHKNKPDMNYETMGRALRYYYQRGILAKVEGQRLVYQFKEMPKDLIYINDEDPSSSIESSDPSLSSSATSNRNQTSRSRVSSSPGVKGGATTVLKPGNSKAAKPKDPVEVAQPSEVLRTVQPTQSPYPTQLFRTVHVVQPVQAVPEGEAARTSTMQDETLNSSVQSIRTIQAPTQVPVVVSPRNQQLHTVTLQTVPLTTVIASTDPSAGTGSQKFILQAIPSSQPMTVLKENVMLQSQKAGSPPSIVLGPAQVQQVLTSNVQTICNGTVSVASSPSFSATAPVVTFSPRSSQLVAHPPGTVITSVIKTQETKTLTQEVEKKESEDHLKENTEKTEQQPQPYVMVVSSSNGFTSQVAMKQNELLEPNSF

As to GCGAAT, the binding signal was 1.07 fold enrichment (6-mer frequency, TF over GST control) in the test with ELK1; 1.05 fold enrichment (6-mer frequency, TF over GST control) with GABPA; 1.08 fold enrichment (6-mer frequency, TF over GST control) with ERG; 1.11 fold enrichment (6-mer frequency, TF over GST control) in the test with ELF1; 1.17 fold enrichment (6-mer frequency, TF over GST control) in the test with EHF; 1 fold enrichment (6-mer frequency, TF over GST control) in the test with SPIB. In addition, the binding signal in the test with HSF1 was 1.27 fold enrichment (6-mer frequency, TF over GST control); in the test with ELF4, 1.02 fold enrichment (6-mer frequency, TF over GST control); with ELK4, 1.17 fold enrichment (6-mer frequency, TF over GST control); in the test with ELF3, 1.12 fold enrichment (6-mer frequency, TF over GST control); with CRX, 1.08 fold enrichment (6-mer frequency, TF over GST control); with ETV1, 1.04 fold enrichment (6-mer frequency, TF over GST control). For the same sequence, the binding signal in the test with ERF was 1.05 fold enrichment (6-mer frequency, TF over GST control); with ETV3L it was 1.06 fold enrichment (6-mer frequency, TF over GST control); with SPDEF it was 1.08 fold enrichment (6-mer frequency, TF over GST control); with ETV7, 1.04 fold enrichment (6-mer frequency, TF over GST control); in the test with ELF5 it was 1.04 fold enrichment (6-mer frequency, TF over GST control); with ETV3 it was 1.07 fold enrichment (6-mer frequency, TF over GST control).
